# Laboratory results published in PubChem BioAssay (NCI).
# The panel holds about 79,000 compounds, 15% with a hit somewhere; the sample as a whole holds those more often. Values without a mark were called inactive. No stated cut-off is given here; in the data, active means growth inhibition above about 70%; inactive means the rest.
# Assay: NCI Yeast Anticancer Drug Screen. Data for the cln2 rad14 strain (AID 165);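 further: 0% = growth equal to vehicle treated cultures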
# Settings: S. cerevisiae cln2 rad14 strain, at 5.0 µM (retest, dose inferred, filed as 0.5), stronger effect = higher value
# Summary of the method: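 Yeast carrying cln2 and rad14 alterations (cell cycle control and DNA damage repair) were exposed to compounds. Growth inhibition was measured against vehicle-treated controls.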
row,SMILES,growth inhibition
1,CCCNC(=O)OCc1ccc(NCCN(CC)CC)c2c(=O)c3ccccc3sc12,13%
2,COc1cc(C(c2cc3c(cc2O)OCO3)N2CCCCC2)cc(OC)c1OC (centres undefined),-6%
3,Cc1cc2c(cc1Cl)Sc1nnc(C)n1S2(=O)=O,17%
4,O=C(Oc1cccc2cccnc12)c1ccccc1,2%
5,CCCCCCN(CCCCCC)CCC(=O)c1ccc2cc(Br)c3ccccc3c2c1,8%
6,Cc1c2cc(Cl)ccc2cc2c1ccc1ccccc12,-3%
7,O=C1OC(CCCl)(c2ccccc2)CC1CN1CCOCC1 (centres undefined),15%
8,CCOC(=N)CCCSSc1ccc(N=[N+]=[N-])cc1,-7%
9,Cc1[nH]c2ccccc2c1/C=C1\C(=O)C2CCC1C2 (centres undefined),-4%
10,O=C(O)c1ccc2c3c(ncnc13)-c1ccccc1C2=O,36%
11,CCNCCNc1cc(O)c2c(c1O)C(=O)c1ccccc1C2=O,30%
12,Nc1nc(N)c2nc(CNc3ccc(C(=O)NC(CCC(=O)O)C(=O)O)cc3)cnc2n1 (centres undefined),5%
13,COc1ccccc1OC(=O)Oc1ccccc1OC,4%
14,NNC(=O)c1c(SCc2ccccc2)nc2c3ccccc3ccn12,24%
15,N#CC1Oc2ccccc2N1C(=O)c1ccccc1 (centres undefined),-6%
16,O=C1C2=Cc3ccccc3CCN2c2ccccc21,-8%
17,Cc1cc([N+](=O)[O-])cc(Cl)c1O,7%
18,Cc1c(Cl)cccc1N=NC(=O)NNc1cccc(Cl)c1C,29%
19,CCC[CH2][Sn]1([CH2]CCC)[O]C(=O)CN=Cc2c(ccc3ccccc23)[O]1,48%
